High-throughput results deposited in PubChem BioAssay by several laboratories.
Only some compounds are listed: those with a hit (about 27% of all), similar ones and a draw of the others.
CYP2C19 inhib: human CYP2C19 inhibition; P33261; CYP2C19 Supersomes, luciferin-H EGE luminescence, 30 min; inhibition, % at 5 µM; 96,000 compounds, 21% hits; AID 778;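 active means CYP2C19 inhibition above a set limit at 5 µM in the primary screen, cut at about 50% in these data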
Target sequence (P33261 whole entry, looked up): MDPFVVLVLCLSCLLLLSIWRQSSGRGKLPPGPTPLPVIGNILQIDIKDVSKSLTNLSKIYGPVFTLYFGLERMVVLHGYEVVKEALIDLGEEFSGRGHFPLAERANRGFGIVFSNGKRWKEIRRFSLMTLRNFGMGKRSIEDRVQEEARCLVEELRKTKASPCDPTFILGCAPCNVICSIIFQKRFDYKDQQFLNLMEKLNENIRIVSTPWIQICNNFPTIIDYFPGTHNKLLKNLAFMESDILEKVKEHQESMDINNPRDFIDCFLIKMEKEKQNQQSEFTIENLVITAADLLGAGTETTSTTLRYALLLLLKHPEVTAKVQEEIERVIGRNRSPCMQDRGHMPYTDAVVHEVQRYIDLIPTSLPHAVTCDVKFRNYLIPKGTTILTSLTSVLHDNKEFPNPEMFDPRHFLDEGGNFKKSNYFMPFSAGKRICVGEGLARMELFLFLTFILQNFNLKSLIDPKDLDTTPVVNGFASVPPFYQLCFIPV
Cav3 T inh: blocks human Cav3.2 T-type calcium channel. 100,000 compounds, 4% hits. Cav3.2-expressing cells, Fluo-4 calcium fluorescence FDSS; active compounds read low. O95180. AID 449739. B-score at 10 µM;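 active means single-dose well whose peak fluorescence ratio is a statistical outlier from its plate by either plate-standardised score or position-corrected B-score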
CYP2C9 activ: CYP2C9 (human) activation; activation factor at 5 µM; 96,000 compounds, 1.4% hits; P11712; AID 1024; recombinant CYP2C9, luciferin-H conversion, luminescence; active compounds read high; factor 1 = untreated enzyme, 0 = blocked;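 active means activation factor of 2 or more for CYP2C9 at a 5 µM dose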
CYP2C9 inhib: blocks human cytochrome P450 2C9; inhibition, % at 5 µM; 96,000 compounds, 20% hits; CYP2C9 Supersomes, luciferin-H conversion, luminescence;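 active means blocking of liver enzyme CYP2C9 beyond about 50% at 5 µM, limit read from the data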
CYP2C19 activ: activators of human cytochrome P450 2C19; AID 1025; 96,000 tested, under 10 active; recombinant CYP2C19, luciferin-H EGE luminescence; active compounds read high; 0 = fully inhibited enzyme, 1 = untreated enzyme; P33261; activation factor at 5 µM;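 active means activation factor of at least 2 at 5 µM in the primary screen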
Numbers stand for hits.

COc1ccc(N(CC(=O)Nc2cccc(C(=O)O)c2)S(=O)(=O)c2c(C)noc2C)cc1 was read as CYP2C19 inhib inactive, Cav3 T inh inactive, CYP2C9 activ inactive, CYP2C9 inhib 68 and CYP2C19 activ inactive.
COc1cc(NC(=O)CN(C)S(=O)(=O)c2ccc3c(c2)CCC(=O)N3)cc(OC)c1 was read as CYP2C19 inhib inactive, Cav3 T inh inactive, CYP2C9 activ inactive, CYP2C9 inhib 62 and CYP2C19 activ inactive.
`Cc1cc(S(=O)(=O)N2CCN=C2c2ccccc2)ccc1F` gave CYP2C19 inhib 95, Cav3 T inh inactive, CYP2C9 activ inactive, CYP2C9 inhib 65 and CYP2C19 activ inactive.
CC(C(=O)c1ccccc1)n1cnc2ccccc2c1=O (centres undefined) was read as CYP2C19 inhib inactive, Cav3 T inh inactive, CYP2C9 activ inactive, CYP2C9 inhib inactive and CYP2C19 activ inactive.
`Cc1ccc(-c2nnn(CC(=O)N(c3ccccc3F)C(C(=O)NC3CCCC3)c3ccco3)n2)o1` (centres undefined) gave CYP2C19 inhib inactive, Cav3 T inh inactive, CYP2C9 activ inactive, CYP2C9 inhib inactive and CYP2C19 activ inactive.
`Cc1ccc(S(=O)(=O)N(C)c2ccc(C(=O)N3CCCCC3)cc2)cc1` gave CYP2C19 inhib 55.2, Cav3 T inh inactive, CYP2C9 activ inactive, CYP2C9 inhib 74.5 and CYP2C19 activ inactive.
COc1ccc(C2CC(=O)c3ccccc3O2)cc1 (centres undefined) was read as Cav3 T inh inactive.
For O=C(NCCN1C(=O)C2C3C=CC(C3)C2C1=O)Nc1ccccc1 (centres undefined) the results were CYP2C19 inhib 70, Cav3 T inh inactive, CYP2C9 activ inactive, CYP2C9 inhib inactive and CYP2C19 activ inactive.
`O=C(Nc1ccccc1)c1ccc(NCc2ccco2)c(S(=O)(=O)N2CCOCC2)c1` gave CYP2C19 inhib 86.6, Cav3 T inh inactive, CYP2C9 activ inactive, CYP2C9 inhib 90.4 and CYP2C19 activ inactive.
`COc1cccc(Nc2nc3ccccc3nc2NS(=O)(=O)c2cccs2)c1` gave CYP2C19 inhib inactive, Cav3 T inh inactive, CYP2C9 activ inactive, CYP2C9 inhib inactive and CYP2C19 activ inactive.
For CCn1c(SCC(=O)OCC(=O)N2c3ccccc3NC(=O)C2(C)C)nnc1-c1ccco1 the results were CYP2C19 inhib inactive, Cav3 T inh inactive, CYP2C9 activ inactive, CYP2C9 inhib inactive and CYP2C19 activ inactive.
Cn1c(SCc2nc3ccccc3[nH]2)nnc1-c1cccnc1 was read as CYP2C19 inhib inactive, Cav3 T inh inactive, CYP2C9 activ inactive, CYP2C9 inhib inactive and CYP2C19 activ inactive.
`O=C1C2C3C=CC([C@@H]2C(=O)N1C1CC1)[C@H]1C(=O)N(C2CC2)C(=O)C31` (some centres undefined) gave CYP2C19 inhib inactive, Cav3 T inh inactive, CYP2C9 activ inactive, CYP2C9 inhib inactive and CYP2C19 activ inactive.
For Cc1ccccc1-c1coc2cc(O)ccc2c1=O the results were CYP2C19 inhib inactive, Cav3 T inh inactive, CYP2C9 activ 2.5, CYP2C9 inhib inactive and CYP2C19 activ inactive.
`COc1cc(OC)c(C2=NOC(C(=O)N3CCc4ccccc4C3)C2)cc1Cl` (centres undefined) gave CYP2C19 inhib 58.7, Cav3 T inh inactive, CYP2C9 activ 2.1, CYP2C9 inhib inactive and CYP2C19 activ inactive.
For COc1cc2c(cc1OC)-c1nnc(-c3ccco3)n1C1(CCCC1)C2 the results were Cav3 T inh inactive.
`COc1ccc(CNC(=O)C(OC(C)=O)c2ccccn2)cc1` (centres undefined) gave CYP2C19 inhib inactive, Cav3 T inh inactive, CYP2C9 activ inactive, CYP2C9 inhib inactive and CYP2C19 activ inactive.
`COc1ccc(CNS(=O)(=O)c2cccc(S(=O)(=O)N3CCOCC3)c2)cc1` gave CYP2C19 inhib 57.9, Cav3 T inh -4.41, CYP2C9 activ inactive, CYP2C9 inhib inactive and CYP2C19 activ inactive.
For CC(C)(C)NS(=O)(=O)c1cccc2nsnc12 the results were Cav3 T inh inactive.
`CS(=O)(=O)N(CC(=O)N1CCc2ccccc2C1)c1ccc2c(c1)OCO2` gave CYP2C19 inhib 88, Cav3 T inh inactive, CYP2C9 activ inactive, CYP2C9 inhib inactive and CYP2C19 activ inactive.
C=CCOC(=O)C1=C(C)NC(SCC(=O)Nc2ccccc2)=C(C#N)C1c1ccco1 (centres undefined) was read as CYP2C19 inhib 59.9, Cav3 T inh inactive, CYP2C9 activ inactive, CYP2C9 inhib 72.3 and CYP2C19 activ inactive.
For CCN1c2ccccc2-c2nc3ccccc3n2C1c1cccnc1 (centres undefined) the results were CYP2C19 inhib inactive, Cav3 T inh inactive, CYP2C9 activ inactive, CYP2C9 inhib 71.1 and CYP2C19 activ inactive.
